Assay [1] has as its target Protein kinase C gamma type (Homo sapiens) (UniProt P05129). As to conditions: at 1 µM.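 Further: each value is an averaged percent inhibition of the enzyme.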
Assay [2] has as its target T1, Protein kinase C iota type (Homo sapiens) (UniProt P41743).
T1 sequence (whole entry): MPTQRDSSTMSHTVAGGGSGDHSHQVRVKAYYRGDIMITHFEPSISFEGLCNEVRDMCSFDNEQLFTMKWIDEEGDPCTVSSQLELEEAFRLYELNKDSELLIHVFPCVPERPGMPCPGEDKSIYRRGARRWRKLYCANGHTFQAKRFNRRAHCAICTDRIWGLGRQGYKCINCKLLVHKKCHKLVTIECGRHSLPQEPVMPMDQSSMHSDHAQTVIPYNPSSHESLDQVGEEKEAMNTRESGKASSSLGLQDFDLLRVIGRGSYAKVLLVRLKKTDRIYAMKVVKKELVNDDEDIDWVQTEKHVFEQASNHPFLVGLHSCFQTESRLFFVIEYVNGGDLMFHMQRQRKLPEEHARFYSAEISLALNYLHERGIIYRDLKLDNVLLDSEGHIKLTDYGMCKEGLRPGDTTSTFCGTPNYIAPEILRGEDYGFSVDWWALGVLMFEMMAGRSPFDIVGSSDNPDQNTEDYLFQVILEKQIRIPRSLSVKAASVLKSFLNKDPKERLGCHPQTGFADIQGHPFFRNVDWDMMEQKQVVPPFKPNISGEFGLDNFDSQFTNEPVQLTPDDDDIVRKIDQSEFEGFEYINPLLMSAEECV
As to conditions: at 0.1 µM.

Assay [3] has as its target T1, Protein kinase C iota type (Homo sapiens). Particulars: at 1 µM.
Assay [4] addresses Protein kinase C theta type (Homo sapiens) (UniProt Q04759). As to conditions: at 0.1 µM.
Assay [5] shares this target. Particulars: at 1 µM.
Assay [6] deals with Protein kinase C beta type (Homo sapiens) (UniProt P05771). Particulars: at 0.1 µM.
The target is the same in assay [7]. Particulars: at 1 µM.
Assay [8] deals with T2, Serine/threonine-protein kinase D1 (Homo sapiens) (UniProt Q15139).
T2 sequence (whole entry): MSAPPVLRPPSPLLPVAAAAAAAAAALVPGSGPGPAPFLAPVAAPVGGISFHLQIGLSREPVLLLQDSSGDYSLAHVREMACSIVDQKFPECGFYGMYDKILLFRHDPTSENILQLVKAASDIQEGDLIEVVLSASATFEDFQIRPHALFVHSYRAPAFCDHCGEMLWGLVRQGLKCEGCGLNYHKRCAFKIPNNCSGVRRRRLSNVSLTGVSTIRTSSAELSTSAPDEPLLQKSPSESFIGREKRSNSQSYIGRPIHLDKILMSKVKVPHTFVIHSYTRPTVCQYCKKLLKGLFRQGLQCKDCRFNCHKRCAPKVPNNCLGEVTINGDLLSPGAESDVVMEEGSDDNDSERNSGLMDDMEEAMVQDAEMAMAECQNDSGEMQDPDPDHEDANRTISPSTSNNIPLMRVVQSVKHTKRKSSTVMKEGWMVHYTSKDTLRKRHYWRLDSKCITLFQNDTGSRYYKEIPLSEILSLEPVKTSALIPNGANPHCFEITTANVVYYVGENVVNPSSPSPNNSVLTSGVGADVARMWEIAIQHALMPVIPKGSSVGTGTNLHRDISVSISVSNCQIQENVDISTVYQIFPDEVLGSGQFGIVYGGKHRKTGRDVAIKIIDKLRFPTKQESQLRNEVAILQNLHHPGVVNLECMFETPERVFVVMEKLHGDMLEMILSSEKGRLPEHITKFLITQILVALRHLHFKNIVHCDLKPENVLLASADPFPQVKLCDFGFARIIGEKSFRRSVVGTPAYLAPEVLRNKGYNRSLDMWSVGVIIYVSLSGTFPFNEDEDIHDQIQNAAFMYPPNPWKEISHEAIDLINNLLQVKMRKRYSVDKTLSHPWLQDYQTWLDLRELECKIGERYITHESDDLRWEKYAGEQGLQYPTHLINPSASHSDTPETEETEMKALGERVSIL
Particulars: at 0.1 µM.

In assay [9] the target is T2, Serine/threonine-protein kinase D1 (Homo sapiens). As to conditions: at 1 µM.
The target of assay [10] is T3, Serine/threonine-protein kinase D2 (Homo sapiens) (UniProt Q9BZL6).
T3 sequence (whole entry): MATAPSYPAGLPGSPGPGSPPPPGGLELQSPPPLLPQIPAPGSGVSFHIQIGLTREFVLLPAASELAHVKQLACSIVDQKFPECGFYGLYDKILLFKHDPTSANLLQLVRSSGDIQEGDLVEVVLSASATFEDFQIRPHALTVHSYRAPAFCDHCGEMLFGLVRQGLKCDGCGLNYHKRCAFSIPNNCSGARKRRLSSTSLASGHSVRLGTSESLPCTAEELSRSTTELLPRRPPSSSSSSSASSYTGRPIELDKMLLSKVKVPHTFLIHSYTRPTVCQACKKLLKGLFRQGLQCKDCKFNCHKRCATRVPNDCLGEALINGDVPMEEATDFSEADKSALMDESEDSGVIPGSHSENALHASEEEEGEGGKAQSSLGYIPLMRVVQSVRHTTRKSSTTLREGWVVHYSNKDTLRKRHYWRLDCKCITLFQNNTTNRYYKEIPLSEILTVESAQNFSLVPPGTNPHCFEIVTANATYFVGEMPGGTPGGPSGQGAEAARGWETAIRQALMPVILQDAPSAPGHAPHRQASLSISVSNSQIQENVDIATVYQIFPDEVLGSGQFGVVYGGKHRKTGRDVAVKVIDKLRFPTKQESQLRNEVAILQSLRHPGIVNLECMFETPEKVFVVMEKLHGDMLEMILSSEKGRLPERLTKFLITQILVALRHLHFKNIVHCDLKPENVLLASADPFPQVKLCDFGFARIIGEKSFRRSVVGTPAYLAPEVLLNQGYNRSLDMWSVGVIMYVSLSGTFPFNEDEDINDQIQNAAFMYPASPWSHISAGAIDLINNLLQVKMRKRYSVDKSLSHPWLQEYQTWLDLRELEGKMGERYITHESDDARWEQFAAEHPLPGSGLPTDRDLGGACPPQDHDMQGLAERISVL
As to conditions: at 0.1 µM.

The target in assay [11] is T3, Serine/threonine-protein kinase D2 (Homo sapiens). As to conditions: at 1 µM.
In assay [12] the target is T4, Serine/threonine-protein kinase D3 (Homo sapiens) (UniProt O94806).
T4 sequence (whole entry): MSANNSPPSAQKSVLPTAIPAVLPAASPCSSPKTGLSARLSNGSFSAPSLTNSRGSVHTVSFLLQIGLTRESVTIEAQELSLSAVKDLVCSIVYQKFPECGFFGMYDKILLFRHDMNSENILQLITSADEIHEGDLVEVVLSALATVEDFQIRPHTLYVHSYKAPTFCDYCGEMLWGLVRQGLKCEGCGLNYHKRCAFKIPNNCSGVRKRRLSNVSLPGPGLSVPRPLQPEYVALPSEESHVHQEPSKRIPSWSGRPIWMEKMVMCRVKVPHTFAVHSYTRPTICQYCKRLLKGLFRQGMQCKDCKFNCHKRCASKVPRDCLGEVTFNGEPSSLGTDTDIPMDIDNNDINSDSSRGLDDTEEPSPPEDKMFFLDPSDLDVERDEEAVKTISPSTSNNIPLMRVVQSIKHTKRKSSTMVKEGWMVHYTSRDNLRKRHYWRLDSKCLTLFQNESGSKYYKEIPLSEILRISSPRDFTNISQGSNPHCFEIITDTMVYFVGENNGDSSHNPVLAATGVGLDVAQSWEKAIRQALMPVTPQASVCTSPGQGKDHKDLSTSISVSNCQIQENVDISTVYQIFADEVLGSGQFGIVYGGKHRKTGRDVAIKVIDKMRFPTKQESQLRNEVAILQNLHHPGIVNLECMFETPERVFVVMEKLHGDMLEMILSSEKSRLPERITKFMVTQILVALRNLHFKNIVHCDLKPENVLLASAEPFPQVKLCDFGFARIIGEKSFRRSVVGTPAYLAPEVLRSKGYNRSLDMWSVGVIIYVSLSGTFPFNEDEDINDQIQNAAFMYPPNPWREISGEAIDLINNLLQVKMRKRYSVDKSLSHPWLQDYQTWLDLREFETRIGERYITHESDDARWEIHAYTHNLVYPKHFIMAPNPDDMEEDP
Particulars: at 0.1 µM.

Assay [13] concerns the target T4, Serine/threonine-protein kinase D3 (Homo sapiens). As to conditions: at 1 µM.
Assay [14] has as its target T5, cGMP-dependent protein kinase 1 (Homo sapiens) (UniProt Q13976).
T5 sequence (whole entry): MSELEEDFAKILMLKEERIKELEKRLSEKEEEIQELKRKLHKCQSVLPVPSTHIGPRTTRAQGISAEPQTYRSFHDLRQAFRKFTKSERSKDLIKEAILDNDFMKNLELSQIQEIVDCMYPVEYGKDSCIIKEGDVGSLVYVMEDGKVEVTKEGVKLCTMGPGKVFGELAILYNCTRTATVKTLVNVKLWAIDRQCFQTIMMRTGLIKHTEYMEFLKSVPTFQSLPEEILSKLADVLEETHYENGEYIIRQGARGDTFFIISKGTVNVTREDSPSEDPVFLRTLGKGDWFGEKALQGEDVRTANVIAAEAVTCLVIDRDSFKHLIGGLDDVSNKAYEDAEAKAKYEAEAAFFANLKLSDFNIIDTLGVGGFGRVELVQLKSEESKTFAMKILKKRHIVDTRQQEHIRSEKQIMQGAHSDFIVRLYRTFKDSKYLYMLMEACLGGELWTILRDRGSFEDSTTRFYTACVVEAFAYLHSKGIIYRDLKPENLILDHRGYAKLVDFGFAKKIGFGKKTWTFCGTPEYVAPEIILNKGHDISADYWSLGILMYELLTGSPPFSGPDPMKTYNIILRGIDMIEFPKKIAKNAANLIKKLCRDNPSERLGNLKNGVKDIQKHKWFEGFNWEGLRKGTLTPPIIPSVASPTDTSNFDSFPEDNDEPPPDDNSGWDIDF
Particulars: at 0.1 µM.

Assay [15] addresses T5, cGMP-dependent protein kinase 1 (Homo sapiens). As to conditions: at 1 µM.
In assay [16] the target is T6, cGMP-dependent protein kinase 2 (Homo sapiens) (UniProt Q13237).
T6 sequence (whole entry): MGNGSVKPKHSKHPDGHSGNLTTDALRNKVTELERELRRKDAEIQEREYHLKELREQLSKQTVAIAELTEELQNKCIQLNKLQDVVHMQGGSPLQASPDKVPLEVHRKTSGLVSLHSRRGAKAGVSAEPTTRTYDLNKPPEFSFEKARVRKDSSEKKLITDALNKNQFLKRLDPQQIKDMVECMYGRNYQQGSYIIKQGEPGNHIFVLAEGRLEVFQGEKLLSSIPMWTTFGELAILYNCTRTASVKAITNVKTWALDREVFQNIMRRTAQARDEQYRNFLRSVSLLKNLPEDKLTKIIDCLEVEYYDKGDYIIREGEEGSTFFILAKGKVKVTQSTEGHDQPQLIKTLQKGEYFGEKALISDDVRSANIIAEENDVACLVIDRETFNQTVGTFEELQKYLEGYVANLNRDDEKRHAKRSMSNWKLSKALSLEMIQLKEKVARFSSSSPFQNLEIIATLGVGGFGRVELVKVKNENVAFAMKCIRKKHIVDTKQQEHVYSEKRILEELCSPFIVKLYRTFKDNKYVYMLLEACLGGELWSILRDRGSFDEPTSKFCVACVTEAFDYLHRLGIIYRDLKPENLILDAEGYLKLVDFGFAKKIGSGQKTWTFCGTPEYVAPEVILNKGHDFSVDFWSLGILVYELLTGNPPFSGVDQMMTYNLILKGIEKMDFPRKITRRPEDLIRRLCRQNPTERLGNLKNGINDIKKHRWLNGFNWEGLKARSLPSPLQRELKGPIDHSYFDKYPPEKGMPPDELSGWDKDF
As to conditions: at 0.1 µM.

The target in assay [17] is T6, cGMP-dependent protein kinase 2 (Homo sapiens). Particulars: at 1 µM.
Assay [18] concerns the target T7, cAMP-dependent protein kinase catalytic subunit PRKX (Homo sapiens) (UniProt P51817).
T7 sequence (whole entry): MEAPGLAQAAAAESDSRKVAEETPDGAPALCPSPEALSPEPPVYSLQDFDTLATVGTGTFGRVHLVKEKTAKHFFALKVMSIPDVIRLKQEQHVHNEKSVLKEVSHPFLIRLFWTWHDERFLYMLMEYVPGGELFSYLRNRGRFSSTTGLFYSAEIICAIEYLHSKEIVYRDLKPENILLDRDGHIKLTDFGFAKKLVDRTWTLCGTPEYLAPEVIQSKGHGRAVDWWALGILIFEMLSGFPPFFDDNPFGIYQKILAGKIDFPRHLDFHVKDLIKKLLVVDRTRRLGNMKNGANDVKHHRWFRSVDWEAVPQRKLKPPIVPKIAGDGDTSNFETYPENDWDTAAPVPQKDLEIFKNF
Particulars: at 0.1 µM.

For assay [19], the target named is T7, cAMP-dependent protein kinase catalytic subunit PRKX (Homo sapiens). Particulars: at 1 µM.
The target in assay [20] is Rho-associated protein kinase 1 (Homo sapiens) (UniProt Q13464). Particulars: at 0.1 µM.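 Further: values are mean percent inhibition of ROCK1.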
Sequence of Rho-associated protein kinase 1 (Homo sapiens) (Q13464 2-1354 limits assumed): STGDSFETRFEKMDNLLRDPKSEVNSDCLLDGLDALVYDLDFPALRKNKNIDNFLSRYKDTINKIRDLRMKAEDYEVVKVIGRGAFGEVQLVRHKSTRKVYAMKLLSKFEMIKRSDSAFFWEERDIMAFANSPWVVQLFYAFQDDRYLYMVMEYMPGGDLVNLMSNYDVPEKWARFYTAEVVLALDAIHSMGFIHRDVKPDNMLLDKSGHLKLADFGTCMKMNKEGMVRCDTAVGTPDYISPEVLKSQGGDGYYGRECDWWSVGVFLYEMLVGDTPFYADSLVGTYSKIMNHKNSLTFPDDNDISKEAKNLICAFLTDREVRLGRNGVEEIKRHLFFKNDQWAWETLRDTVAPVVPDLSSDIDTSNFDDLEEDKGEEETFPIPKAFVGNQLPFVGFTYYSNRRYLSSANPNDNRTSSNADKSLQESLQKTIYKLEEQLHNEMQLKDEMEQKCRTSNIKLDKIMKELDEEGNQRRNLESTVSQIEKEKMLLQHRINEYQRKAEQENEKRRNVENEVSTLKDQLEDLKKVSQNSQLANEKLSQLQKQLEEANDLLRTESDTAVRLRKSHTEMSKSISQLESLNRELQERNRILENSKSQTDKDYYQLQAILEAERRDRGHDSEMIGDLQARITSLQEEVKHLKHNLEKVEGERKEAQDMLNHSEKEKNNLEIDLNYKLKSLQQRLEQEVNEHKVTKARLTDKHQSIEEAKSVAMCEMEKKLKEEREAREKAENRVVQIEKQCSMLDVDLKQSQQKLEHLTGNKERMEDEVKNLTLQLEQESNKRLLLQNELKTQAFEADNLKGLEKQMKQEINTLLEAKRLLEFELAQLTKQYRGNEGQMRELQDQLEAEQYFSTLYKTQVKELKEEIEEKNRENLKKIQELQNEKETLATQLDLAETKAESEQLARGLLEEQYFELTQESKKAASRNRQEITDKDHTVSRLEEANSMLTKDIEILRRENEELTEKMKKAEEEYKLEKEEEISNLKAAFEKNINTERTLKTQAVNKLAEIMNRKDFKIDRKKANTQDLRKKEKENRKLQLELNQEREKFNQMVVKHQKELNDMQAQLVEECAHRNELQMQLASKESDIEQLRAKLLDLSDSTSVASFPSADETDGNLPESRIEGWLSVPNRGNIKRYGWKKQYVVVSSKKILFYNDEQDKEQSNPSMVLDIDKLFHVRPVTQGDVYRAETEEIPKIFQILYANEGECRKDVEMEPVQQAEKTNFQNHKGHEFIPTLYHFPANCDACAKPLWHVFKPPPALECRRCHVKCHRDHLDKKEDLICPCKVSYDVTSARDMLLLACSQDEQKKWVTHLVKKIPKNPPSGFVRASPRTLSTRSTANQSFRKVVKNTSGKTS

Sequence of Protein kinase C beta type (Homo sapiens) (P05771 2-671 limits assumed): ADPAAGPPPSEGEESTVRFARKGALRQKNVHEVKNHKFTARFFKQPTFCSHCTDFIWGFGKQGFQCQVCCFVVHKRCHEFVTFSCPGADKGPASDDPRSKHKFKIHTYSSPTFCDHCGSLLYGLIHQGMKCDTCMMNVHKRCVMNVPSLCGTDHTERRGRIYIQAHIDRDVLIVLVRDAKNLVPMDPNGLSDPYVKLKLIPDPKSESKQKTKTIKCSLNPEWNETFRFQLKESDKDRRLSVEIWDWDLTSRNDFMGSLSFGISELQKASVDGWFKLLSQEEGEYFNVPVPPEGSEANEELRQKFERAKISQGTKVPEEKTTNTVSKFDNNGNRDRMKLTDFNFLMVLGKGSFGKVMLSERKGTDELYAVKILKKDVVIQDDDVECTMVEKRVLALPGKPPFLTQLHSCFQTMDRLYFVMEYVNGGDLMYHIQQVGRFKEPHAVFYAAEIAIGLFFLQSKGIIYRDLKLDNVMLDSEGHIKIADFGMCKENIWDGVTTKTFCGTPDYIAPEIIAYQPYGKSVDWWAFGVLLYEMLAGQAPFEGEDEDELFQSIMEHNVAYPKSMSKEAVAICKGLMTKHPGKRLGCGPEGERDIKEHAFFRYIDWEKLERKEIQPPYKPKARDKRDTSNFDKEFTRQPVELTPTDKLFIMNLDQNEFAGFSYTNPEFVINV
Sequence of Protein kinase C theta type (Homo sapiens) (Q04759 whole entry, looked up): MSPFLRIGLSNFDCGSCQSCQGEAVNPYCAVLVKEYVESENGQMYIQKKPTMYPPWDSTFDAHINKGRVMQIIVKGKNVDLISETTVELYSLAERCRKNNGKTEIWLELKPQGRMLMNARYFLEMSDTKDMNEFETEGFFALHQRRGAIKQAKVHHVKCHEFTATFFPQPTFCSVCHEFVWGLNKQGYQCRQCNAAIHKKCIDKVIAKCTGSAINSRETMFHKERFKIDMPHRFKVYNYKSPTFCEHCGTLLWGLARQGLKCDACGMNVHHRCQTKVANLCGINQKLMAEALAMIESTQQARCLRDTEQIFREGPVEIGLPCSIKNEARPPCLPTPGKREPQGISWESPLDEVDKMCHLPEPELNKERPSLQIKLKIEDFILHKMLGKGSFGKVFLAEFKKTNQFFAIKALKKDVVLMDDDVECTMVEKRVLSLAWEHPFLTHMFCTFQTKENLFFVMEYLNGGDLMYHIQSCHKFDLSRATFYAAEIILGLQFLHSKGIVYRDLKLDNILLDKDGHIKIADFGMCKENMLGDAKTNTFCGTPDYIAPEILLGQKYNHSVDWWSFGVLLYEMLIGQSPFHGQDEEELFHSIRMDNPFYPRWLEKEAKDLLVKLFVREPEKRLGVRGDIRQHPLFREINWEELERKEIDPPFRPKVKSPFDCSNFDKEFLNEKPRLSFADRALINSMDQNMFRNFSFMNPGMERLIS

As for `COc1ccc(-c2nn3ncccc3c2-c2ccnc(Nc3ccc4c(c3)OCCO4)n2)cc1`, the inhibition – broadly, the drop in the measured response relative to a control, in per cent – in [1] is 3.96%; in [2], -0.29%; in assay [3], 0.67%; in assay [4] it was 0.69%; in [5] it was 2.58%; in assay [6], 1.22%. Further, the inhibition stood at 7.32% in assay [7]; 3.21% in [8]; 6.6% in [9]; 2.69% in [10]; 9.73% in assay [11]; 2.09% in assay [12]. Besides, the inhibition is 8.59% in assay [13]; -0.47% in [14]; -2.7% in assay [15]; 0.2% in [16]; -1.06% in assay [17]; 0.59% in assay [18]. The figures for the inhibition in assay [19] and in [20] were -0.08% and 0.43%, respectively.

The values above are taken from ChEMBL document CHEMBL1961873, “Compounds: GSK PKIS; Assays: Nanosyn kinase panel” (2012).
